Measurements taken from publication PMC5515408, “Sequence-specific DNA binding by MYC/MAX to low-affinity non-E-box motifs”.
Whole data set: some 5,000 sequences, median “log2 normalized fluorescence” near 0.089, cut for the highest 2% near 0.81. For the sample, the highest values were picked, then their nearest neighbours and some sequences at random.

Each sequence was assayed against MYC (p64);MAX (p21), in MYC:MAX (human;human, UniProt P01106-1;P61244-2 1-439;1-151, |) (assay: protein-binding microarray (anti-MAX antibody); PBM: 15 mM Tris-HCl pH 7.5, 100 mM KCl, 0.075% NP40, 7.5 mM beta-mercaptoethanol, 375 ng/ul BSA, 8 ng/ul poly(dA-dT):(dA-dT), 550 ng complex, 60 min, room tempe; high values mean tight binding). Conditions: protein: recombinant;recombinant; tags: 6xHis;6xHis; copies: 1;1; label: 3' end of printed strand (linker) attached to glass slide; dsDNA, one strand shown.
Outline: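 Recombinant His-tagged human MYC:MAX or MAX:MAX dimers (550 ng, expressed in E. coli) were incubated for 60 min at room temperature in Tris-KCl buffer, pH 7.5, with NP40, BSA and poly(dA-dT) competitor. The custom Agilent glass array held ~5000 unique 12-nt sequences, each spotted in triplicate and made double-stranded by primer extension. Bound protein was detected with anti-MAX and secondary antibodies and scanned at 543 nm. Binding is reported as log2 normalized fluorescence.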

Sequence of MYC (p64);MAX (p21), in MYC:MAX (P01106 16-454, chain 1 of 2): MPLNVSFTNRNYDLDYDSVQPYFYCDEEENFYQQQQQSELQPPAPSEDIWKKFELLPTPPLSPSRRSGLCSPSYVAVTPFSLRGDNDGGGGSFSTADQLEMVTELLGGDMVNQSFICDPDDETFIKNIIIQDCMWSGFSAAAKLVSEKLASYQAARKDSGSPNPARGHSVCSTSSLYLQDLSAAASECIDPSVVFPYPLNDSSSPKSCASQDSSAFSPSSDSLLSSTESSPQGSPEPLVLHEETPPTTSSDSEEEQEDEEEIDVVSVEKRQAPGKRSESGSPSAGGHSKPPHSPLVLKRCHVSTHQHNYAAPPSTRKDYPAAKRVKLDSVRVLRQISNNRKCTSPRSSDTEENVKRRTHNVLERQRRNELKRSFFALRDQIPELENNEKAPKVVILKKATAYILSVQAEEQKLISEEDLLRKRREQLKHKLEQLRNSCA
Sequence of MYC (p64);MAX (p21), in MYC:MAX (P61244 other isoform, or with tags, fused parts or gaps |, chain 2 of 2): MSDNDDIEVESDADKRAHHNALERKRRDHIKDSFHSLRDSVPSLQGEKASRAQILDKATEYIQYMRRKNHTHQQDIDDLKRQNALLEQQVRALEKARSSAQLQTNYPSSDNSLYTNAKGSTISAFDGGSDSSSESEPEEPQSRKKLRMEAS

Q: “CCGGCTGACCCGTGGTCTTAATAGCTAAGATTACTATATCGACG” was tested. Which binding signal did it give?
A: 0.399 log2 normalized fluorescence

Q: How did the binding signal turn out when “CCGGCTGACACGTGTTTTTAATAGCTAAGATTACTATATCGACG” was run?
A: 0.847 log2 normalized fluorescence

Q: With “CCGGCTGACATGTGGTTTTAATAGCTAAGATTACTATATCGACG” as the sequence, how does the binding signal read?
A: 0.359 log2 normalized fluorescence

Q: For “CCGGCTGACCACATGTATTAATAGCTAAGATTACTATATCGACG”, which binding signal is on record?
A: 0.581 log2 normalized fluorescence

Q: How did the binding signal turn out when “CCGGCTTACAAGTGTTATTAATAGCTAAGATTACTATATCGACG” was run?
A: 0.479 log2 normalized fluorescence

Q: Which binding signal does the source give for “CCGGCTGGCACGTGCTATTAATAGCTAAGATTACTATATCGACG” here?
A: 0.722 log2 normalized fluorescence

Q: Which binding signal does the source give for “CCGGCTGAAGGCGTGTATTAATAGCTAAGATTACTATATCGACG” here?
A: 0.409 log2 normalized fluorescence

Q: How did the binding signal turn out when “CCGGCAGTCACATGGTATTAATAGCTAAGATTACTATATCGACG” was run?
A: 0.995 log2 normalized fluorescence

Q: “CCGGCTGAGCAGCGGTATTAATAGCTAAGATTACTATATCGACG” was tested. Which binding signal did it give?
A: 0.0954 log2 normalized fluorescence

Q: For “CCGGCTGATACGTGGTCTTAATAGCTAAGATTACTATATCGACG”, which binding signal is on record?
A: 0.408 log2 normalized fluorescence

Q: “CCGGCCTCCACGTGGTATTAATAGCTAAGATTACTATATCGACG” was tested. Which binding signal did it give?
A: 0.737 log2 normalized fluorescence

Q: For “CCGGCTGAGGTTTGGTATTAATAGCTAAGATTACTATATCGACG”, which binding signal is on record?
A: -0.0536 log2 normalized fluorescence

Q: For “CCGGCTGAGGCAAGGTATTAATAGCTAAGATTACTATATCGACG”, which binding signal is on record?
A: 0.281 log2 normalized fluorescence

Q: With “CCGGCAGAGAACGATGTTTAATAGCTAAGATTACTATATCGACG” as the sequence, how does the binding signal read?
A: 0.248 log2 normalized fluorescence

Q: For “CCGGCGGACACGTGTGATTAATAGCTAAGATTACTATATCGACG”, which binding signal is on record?
A: 0.779 log2 normalized fluorescence

Q: Which binding signal does the source give for “CCGGCTGACAAGTGGGATTAATAGCTAAGATTACTATATCGACG” here?
A: 0.302 log2 normalized fluorescence

Q: How did the binding signal turn out when “CCGGCTGAACGGACGTATTAATAGCTAAGATTACTATATCGACG” was run?
A: 0.0519 log2 normalized fluorescence

Q: With “CCGGCGGACACGTCGTATTAATAGCTAAGATTACTATATCGACG” as the sequence, how does the binding signal read?
A: 0.287 log2 normalized fluorescence

Q: For “CCGGCTGACACGTGGGCTTAATAGCTAAGATTACTATATCGACG”, which binding signal is on record?
A: 0.74 log2 normalized fluorescence

Q: “CCGGCCGACACGTTGTTTTAATAGCTAAGATTACTATATCGACG” was tested. Which binding signal did it give?
A: 0.661 log2 normalized fluorescence

Q: For “CCGGCTGACACGTGTCGTTAATAGCTAAGATTACTATATCGACG”, which binding signal is on record?
A: 0.947 log2 normalized fluorescence

Q: “CCGGCTGACACGTGAAGTTAATAGCTAAGATTACTATATCGACG” was tested. Which binding signal did it give?
A: 0.527 log2 normalized fluorescence

Q: With “CCGGCTTACACGTGGTTTTAATAGCTAAGATTACTATATCGACG” as the sequence, how does the binding signal read?
A: 0.721 log2 normalized fluorescence

Q: How did the binding signal turn out when “CCGGCTGACAGTCGGTATTAATAGCTAAGATTACTATATCGACG” was run?
A: 0.0326 log2 normalized fluorescence

Q: For “CCGGCTTACACGTGGTGTTAATAGCTAAGATTACTATATCGACG”, which binding signal is on record?
A: 0.827 log2 normalized fluorescence

Q: “CCGGCCGACACGTGGTATTAATAGCTAAGATTACTATATCGACG” was tested. Which binding signal did it give?
A: 1.07 log2 normalized fluorescence

Q: How did the binding signal turn out when “CCGGCTAGCACGTGGCATTAATAGCTAAGATTACTATATCGACG” was run?
A: 0.803 log2 normalized fluorescence

Q: “CCGGCTGACACGTAGCATTAATAGCTAAGATTACTATATCGACG” was tested. Which binding signal did it give?
A: 0.484 log2 normalized fluorescence

Q: Which binding signal does the source give for “CCGGCTGATGGCGGGTATTAATAGCTAAGATTACTATATCGACG” here?
A: 0.232 log2 normalized fluorescence

Q: For “CCGGCTCACACGTGGTTTTAATAGCTAAGATTACTATATCGACG”, which binding signal is on record?
A: 0.78 log2 normalized fluorescence

Q: For “CCGGCTGAGACGTGGTCTTAATAGCTAAGATTACTATATCGACG”, which binding signal is on record?
A: 0.229 log2 normalized fluorescence

Q: How did the binding signal turn out when “CCGGCTTACACGTGTTATTAATAGCTAAGATTACTATATCGACG” was run?
A: 1.05 log2 normalized fluorescence

Q: How did the binding signal turn out when “CCGGCCGCCACGTGGTATTAATAGCTAAGATTACTATATCGACG” was run?
A: 0.88 log2 normalized fluorescence

Q: “CCGGCTGCCACGTAGTGTTAATAGCTAAGATTACTATATCGACG” was tested. Which binding signal did it give?
A: 0.23 log2 normalized fluorescence

Q: With “CCGGCATTCACGTGGTATTAATAGCTAAGATTACTATATCGACG” as the sequence, how does the binding signal read?
A: 0.958 log2 normalized fluorescence

Q: Which binding signal does the source give for “CCGGCTGACACGCGGTCTTAATAGCTAAGATTACTATATCGACG” here?
A: 1.03 log2 normalized fluorescence

Q: How did the binding signal turn out when “CCGGCTGATACGTGGTATTAATAGCTAAGATTACTATATCGACG” was run?
A: 0.341 log2 normalized fluorescence

Q: How did the binding signal turn out when “CCGGCTGAACAAGTGTATTAATAGCTAAGATTACTATATCGACG” was run?
A: 0.224 log2 normalized fluorescence

Q: Which binding signal does the source give for “CCGGCTGACACGTGTAATTAATAGCTAAGATTACTATATCGACG” here?
A: 0.708 log2 normalized fluorescence

Q: How did the binding signal turn out when “CCGGCTGAACGTGAGTATTAATAGCTAAGATTACTATATCGACG” was run?
A: 0.437 log2 normalized fluorescence

Q: For “CCGGCTGAACCTCAGTATTAATAGCTAAGATTACTATATCGACG”, which binding signal is on record?
A: 0.265 log2 normalized fluorescence

Q: For “CCGGCGGGCACGTGGGATTAATAGCTAAGATTACTATATCGACG”, which binding signal is on record?
A: 0.986 log2 normalized fluorescence

Q: For “CCGGCGACCACGTGGTATTAATAGCTAAGATTACTATATCGACG”, which binding signal is on record?
A: 0.741 log2 normalized fluorescence

Q: “CCGGCTGAAACATCGTATTAATAGCTAAGATTACTATATCGACG” was tested. Which binding signal did it give?
A: 0.226 log2 normalized fluorescence

Q: For “CCGGCAATCACGTGGTATTAATAGCTAAGATTACTATATCGACG”, which binding signal is on record?
A: 0.75 log2 normalized fluorescence

Q: “CCGGCTATTACGTGGTATTAATAGCTAAGATTACTATATCGACG” was tested. Which binding signal did it give?
A: 0.323 log2 normalized fluorescence

Q: With “CCGGCTGTCCCCTGGTATTAATAGCTAAGATTACTATATCGACG” as the sequence, how does the binding signal read?
A: -0.00889 log2 normalized fluorescence

Q: With “CCGGCAGACACGAGGTATTAATAGCTAAGATTACTATATCGACG” as the sequence, how does the binding signal read?
A: 0.93 log2 normalized fluorescence

Q: Which binding signal does the source give for “CCGGCTGTCATGTGGTATTAATAGCTAAGATTACTATATCGACG” here?
A: 0.631 log2 normalized fluorescence

Q: With “CCGGCCGACAGCCGGTTTTAATAGCTAAGATTACTATATCGACG” as the sequence, how does the binding signal read?
A: -0.0407 log2 normalized fluorescence

Q: For “CCGGCTGACACGTGCCGTTAATAGCTAAGATTACTATATCGACG”, which binding signal is on record?
A: 0.783 log2 normalized fluorescence

Q: Which binding signal does the source give for “CCGGCTGAAAGAGTGTATTAATAGCTAAGATTACTATATCGACG” here?
A: 0.0309 log2 normalized fluorescence

Q: Which binding signal does the source give for “CCGGCTGACGTGTGGTATTAATAGCTAAGATTACTATATCGACG” here?
A: 0.252 log2 normalized fluorescence

Q: For “CCGGCTGAACACACGTATTAATAGCTAAGATTACTATATCGACG”, which binding signal is on record?
A: 0.419 log2 normalized fluorescence

Q: For “CCGGCTGAAGACCAGTATTAATAGCTAAGATTACTATATCGACG”, which binding signal is on record?
A: 0.106 log2 normalized fluorescence

Q: “CCGGCAGAAACGTGTTATTAATAGCTAAGATTACTATATCGACG” was tested. Which binding signal did it give?
A: 0.573 log2 normalized fluorescence

Q: With “CCGGCTGAAAGGTCGTATTAATAGCTAAGATTACTATATCGACG” as the sequence, how does the binding signal read?
A: 0.0812 log2 normalized fluorescence

Q: For “CCGGCTGACTCCAAGTATTAATAGCTAAGATTACTATATCGACG”, which binding signal is on record?
A: 0.0835 log2 normalized fluorescence

Q: For “CCGGCCGACGCGTGGTATTAATAGCTAAGATTACTATATCGACG”, which binding signal is on record?
A: 0.626 log2 normalized fluorescence

Q: Which binding signal does the source give for “CCGGCTGAGGACGAGTATTAATAGCTAAGATTACTATATCGACG” here?
A: -0.00251 log2 normalized fluorescence

Q: How did the binding signal turn out when “CCGGCTGAGAGACGGTATTAATAGCTAAGATTACTATATCGACG” was run?
A: -0.00994 log2 normalized fluorescence

Q: With “CCGGCTGCCACGAGGAATTAATAGCTAAGATTACTATATCGACG” as the sequence, how does the binding signal read?
A: 0.707 log2 normalized fluorescence

Q: Which binding signal does the source give for “CCGGCTGACGCGTCGTATTAATAGCTAAGATTACTATATCGACG” here?
A: 0.46 log2 normalized fluorescence

Q: How did the binding signal turn out when “CCGGCTGACTGGAGGTATTAATAGCTAAGATTACTATATCGACG” was run?
A: 0.07 log2 normalized fluorescence

Q: For “CCGGCAGACACGTGATATTAATAGCTAAGATTACTATATCGACG”, which binding signal is on record?
A: 0.851 log2 normalized fluorescence

Q: For “CCGGCTGACGTTTTGTATTAATAGCTAAGATTACTATATCGACG”, which binding signal is on record?
A: -0.0354 log2 normalized fluorescence

Q: “CCGGCTGACACGTGTTGTTAATAGCTAAGATTACTATATCGACG” was tested. Which binding signal did it give?
A: 0.83 log2 normalized fluorescence

Q: For “CCGGCTTTCACATGGTATTAATAGCTAAGATTACTATATCGACG”, which binding signal is on record?
A: 0.504 log2 normalized fluorescence

Q: How did the binding signal turn out when “CCGGCTGACACGTGTGATTAATAGCTAAGATTACTATATCGACG” was run?
A: 0.872 log2 normalized fluorescence

Q: Which binding signal does the source give for “CCGGCTGAGTCGGGGTATTAATAGCTAAGATTACTATATCGACG” here?
A: 0.126 log2 normalized fluorescence
